Compound activity (PubChem BioAssay)
D1 antag – human D1 dopamine receptor antagonism; P21728; HEK293 TREx D1 cells, calcium flux, dopamine EC80; hits give low values; activity change, negative = inhibition, % at 10 µM; actives 3.2% (n = 360,000); AID 504652; in the data active = activity change below about -30%; note: % is set by controls: 0 for no effect and ±100 for the full control effect
Target sequence (P21728 whole entry, looked up): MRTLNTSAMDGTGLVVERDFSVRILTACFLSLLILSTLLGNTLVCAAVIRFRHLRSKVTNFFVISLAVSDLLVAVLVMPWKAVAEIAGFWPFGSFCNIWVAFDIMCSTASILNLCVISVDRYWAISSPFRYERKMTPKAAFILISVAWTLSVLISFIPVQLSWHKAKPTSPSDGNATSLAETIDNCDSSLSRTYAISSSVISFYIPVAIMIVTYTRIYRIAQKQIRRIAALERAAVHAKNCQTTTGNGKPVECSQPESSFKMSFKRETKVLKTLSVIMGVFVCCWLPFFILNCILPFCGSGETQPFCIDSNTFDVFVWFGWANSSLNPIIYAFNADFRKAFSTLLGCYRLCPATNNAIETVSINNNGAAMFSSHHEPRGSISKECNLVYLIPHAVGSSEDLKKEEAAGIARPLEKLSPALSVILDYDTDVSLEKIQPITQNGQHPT
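Using tetracycline-induced force-coupled D1 Hek293 cells and a calcium dye, signals were followed for 180 s after compound, then for 180 s after EC80 dopamine, to detect inhibitors.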
D3 ag – activates the human D3 dopamine receptor | P35462 | D3R DiscoveRx beta-arrestin cells, luminescence, 90 min | max activation, % | actives 0.58% (n = 410,000); in the data active = max activation above about 30%; note: 0% is about no effect
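Agonist mode: compounds and dopamine controls were applied to plated cells for 90 min at 37 degrees C after an overnight attachment at 1500 cells/well. Luminescent read-out followed 30 - 60 minutes at room temperature with DiscoveRx detection reagent.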
D1 potentiator – human D1 dopamine receptor positive modulation; actives 0.036% (n = 360,000); HEK293 TREx D1 cells, calcium flux, dopamine EC20 potentiation; potentiation, % at 10 µM; in the data active = potentiation above about 30%; note: 0% is about no effect
D1 agonist – activates the human D1 dopamine receptor | P21728 | HEK293 T-REx D1 cells, calcium flux, agonist mode | activation, % at 2 µM | actives 1% (n = 360,000); in the data active = activation above about 30%; note: 0% is about no effect
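Agonism was scored from calcium flux recorded over 180 s (1 read/s) after pintool compound addition, following a 10-cycle baseline. Cells were inducible force-coupled HEK293 TREx D1, plated overnight at 30 C and loaded with no-wash calcium dye.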
DRD3 antagonist – antagonists of human D3 dopamine receptor | AID 652054 | actives 2.5% (n = 360,000) | max response, negative = inhibition, % | P35462 | D3R cells, DiscoveRx beta-arrestin luminescence, antagonist mode; hits give low values; in the data active = max response below about -50%; inconclusive = no clear call, values can overlap the other calls; note: % is set by controls: 0 for no effect and ±100 for the full control effect
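Cells expressing the human receptor were seeded at 1500 cells/well, incubated overnight at 37 degrees C in 5% CO2, then exposed to library compounds with dopamine controls for 90 minutes at 37 degrees C before luminescent detection.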
* marks the source's active call; other numbers are inactive results; ? = inconclusive; / = no result given; ! = not active in a repeat. An excerpt weighted towards active compounds, which were near 6% of everything screened.

SMILES	D1 antag	D3 ag	D1 potentiator	D1 agonist	DRD3 antagonist
COc1ccc(OC)c(NC(=O)CSCc2cnn(-c3ccccc3)c2-n2cccc2)c1	-8.2	6.3	-4.8	5.3	0.0
Cc1ccc(CNC(=O)CCS(=O)(=O)c2cc3c(cc2C)NC(=O)CO3)cc1	-31.8*!	0.2	-10.2	1.7	9.5
Cc1cc(C)c2oc(-c3cccc(NC(=O)COc4ccc([N+](=O)[O-])cc4)c3)nc2c1	4.7	-2.3	-0.4	1.9	/
CC(=O)c1cccc(Nc2cc(C)nc3ccccc23)c1	-14.9	1.8	3.2	1.7	1.7
O=C(NCc1cccc(Cl)c1)NCc1noc2ccccc12	-13.3	0.9	1.4	-0.7	/
CC(C)CN(c1ccccc1)S(=O)(=O)c1nnc(NC(=O)C(C)C)s1	-40.6*	-2.6	-3.9	3.2	28.8
COc1ccc(C)cc1NC(=O)CN1CCN(c2ccccc2F)CC1	-9.3	-9.2	-2.2	12.6	-69.5*
CCc1ccc(C2C(C(C)=O)=C(C(=O)OC)Nc3nnnn32)cc1 (configuration not stated)	-23.7	-4.9	-5.3	-0.4	-56.8*
O=C(CCCN1CCN(c2ccc(F)cc2)CC1)NC1c2ccccc2CSc2ccccc21 (configuration not stated)	/	-23.8	/	/	/
O=[N+]([O-])c1ccccc1OCCN1CCCC1	-37.8*	-12.6	-4.1	4.5	-61.2*
C/C(=N\NC(=O)c1cc(C)nc2ccccc12)c1cccs1	-4.8	0.2	-2.1	-0.6	-8.7
COc1ccc(NC(=O)C(OC(=O)CNC(=O)c2ccccc2)c2ccccc2)cc1Cl (configuration not stated)	12.4	/	3.3	3.3	/
O=C(CCC(=O)N1CCOc2ccc(Cl)cc21)NCc1ccccc1	-9.9	-14.3	-4.8	0.7	?
C=CCn1c(SCc2ccc(C#N)cc2)nnc1-c1cccc(Cl)c1	-39.5*	-3.4	-3.2	-3.7	-0.5
CCOc1ccc(NC(=O)c2ccc(NC(=S)NC3CCCCC3)cc2)cc1	-4.6	-11.5	0.8	-0.1	-68.3*
Cc1c(C)n(C)c2ccc(C(=O)NCCCN3CCCCC3C)cc12 (configuration not stated)	1.9	-9.0	1.4	5.7	5.5
Cc1ccc(/C=C2\CCC3=C2OC(N)=C(C#N)C3c2ccc(C)cc2)cc1 (configuration not stated)	-56.5*	-4.6	-5.2	135.4*	3.2
CCCCn1c(=O)c(Cc2ccccc2)c(O)c2ccccc21	3.6	-1.7	-5.2	1.3	9.6
CCOC(=O)c1c(NC(C)=O)sc2c1CCC(C=O)=C2Sc1ccccc1	11.6	-29.1	-3.0	1.0	-58.2*
CCCOC(=O)c1cc(O)c(O)c(O)c1	/	10.0	/	/	/
COc1ccc(NC(=O)CCn2c(=O)c3cccn3c3cccnc32)c(OC)c1	13.4	0.9	-0.2	1.6	/
Cc1ccc(NC(=O)N2CCN(c3nnc(C)c4c(C)n(-c5ccccc5)nc34)CC2)cc1Cl	-13.0	0.9	-5.0	0.5	/
COc1cc2c(-c3ccccc3C)nc3c(c(C)nn3-c3ccccc3)c2cc1OC	6.5	41.4*	0.3	2.7	/
CCn1c(=O)n(CC)c2cc(N3CCCCC3)c(NC(=O)Nc3cc(Cl)ccc3OC)cc21	2.9	1.4	-1.6	0.7	/
Cc1coc2cc3oc(=O)c(CCC(=O)NC4CC4)c(C)c3cc12	-22.0	3.4	-2.6	6.3	6.1
SMILES	D1 antag	D3 ag	D1 potentiator	D1 agonist	DRD3 antagonist
COc1ccc(N2CCN(CCCNC(=O)Cn3c(=O)c4cccn4c4cccnc43)CC2)cc1	25.8	-5.6	2.3	-0.4	?
COc1ccc(-c2csc(/C(C#N)=C(\O)CSc3nccn3C)n2)cc1OC	-2.6	-5.2	-4.2	13.0	-55.1*
O=C(Nc1ccc(Cl)cc1)c1ccc(OC2CSC2)cc1	-1.7	1.7	-2.5	4.6	3.3
COc1ccc(-c2oc3ccc(N4CCOCC4)cc3c2C#CCO)cc1	/	17.8	/	/	95.0
O=C(Oc1c(-c2ccccc2)c(=O)n2c3c(cccc13)CC2)c1ccco1	21.5	49.1*	-3.0	0.5	70.9
Cc1cc(C)c2c(c1)/C(=N/NS(=O)(=O)c1ccccc1)CCC2	-96.9*	-0.6	7.5	6.3	21.5
COc1ccc(S(=O)(=O)N2CCC(Oc3ccc(-n4cnnn4)cc3)CC2)cc1OC	-9.0	3.9	-1.2	0.8	/
O=C(CSc1nc2c([nH]c3ccccc32)c(=O)n1-c1ccc(F)cc1)NCC1CCCO1 (configuration not stated)	-7.2	-12.6	0.8	-0.3	/
CCOc1ccc(OCCNCc2ccc(OC(C)C(=O)N(C)C)c(OCC)c2)cc1 (configuration not stated)	10.4	1.1	-1.6	56.5*	5.3
COc1ccc(OCC(O)CN2CCCCC2)cc1 (configuration not stated)	-4.6	-11.7	3.0	3.6	-7.7
Cc1cn2c(=O)c(S(=O)(=O)NCc3ccc(F)cc3)c(C)nc2s1	-8.0	-3.4	-4.8	0.1	/
COc1ccc(/C(C)=N/NC(=O)c2nnn(-c3nonc3N)c2-c2cccs2)cc1	5.6	-1.5	9.4	56.6*	0.1
COc1ccc(Nc2nc(-c3c[nH]c4ccccc34)cs2)cc1	-39.3*	-10.8	-0.9	3.2	-24.0
COc1ccc(/C(C)=N/NC(=O)c2nnn(-c3nonc3N)c2-c2ccccc2)cc1	29.8	4.4	-5.2	49.6*	0.9
COC(=O)CN1C(C)=Nc2ccc(C)cc2C1c1ccccc1 (configuration not stated)	7.0	-9.1	-6.8	2.5	6.6
Cc1ccsc1C(=O)Nc1ccc(OCc2ccccc2)cc1	-16.8	4.6	-1.8	3.7	-22.6
Cc1ccc(C(=O)N/C(=C\c2ccc(Cl)cc2)C(=O)NC2CCCCC2)cc1	2.1	-16.1	-1.4	1.7	/
COC(=O)CCN(c1ccccc1)C(CNS(=O)(=O)c1ccccc1)c1ccccc1 (configuration not stated)	12.4	-7.8	-3.3	8.1	/
Cc1cc(C)nc(SCc2ccc([N+](=O)[O-])cc2)n1	-4.3	-2.6	-6.5	3.6	1.6
CCOC(=O)c1sc(Nc2nc3ccc(OC)cc3s2)cc1C	-35.7*	3.3	-4.3	4.3	15.1
CC(C)OC(=O)CSc1nc2ncc(Cl)cc2[nH]1	-30.3*	-11.9	-4.8	2.1	8.7
CC[N+]1=C(C)C(C)(C)c2cc(C)ccc21	-33.9*	-1.8	-7.4	17.0	11.0
O=C(N/N=C/c1cc(Cl)cc(Cl)c1O)c1ccncc1	0.2	6.5	1.5	68.4*	17.7
Cn1cccc1/C=N/n1c(-c2ccccc2)n[nH]c1=S	-26.7	-6.0	0.3	-0.9	-98.0*
COc1ccc(-c2noc(CCCC(=O)NC3CCCCC3)n2)cc1OC	-1.8	-26.5	7.5	2.6	-10.6
CCOC(=O)C1(CCOc2ccccc2)CCN(Cc2cccc(OCCO)c2)CC1	-22.6	-11.9	-6.4	4.4	-15.7
Cc1ccc(OCC(=O)Nc2ccc3nc(SCC(=O)N4CCc5ccccc54)sc3c2)cc1	-34.5*	-6.4	3.8	-0.2	/
C/C=C(\C)CN1CCN(c2ccccc2F)CC1	-27.8	-2.9	-9.5	1.3	-29.9
O=C(NC1CCCC1)c1cc2cc(Br)ccc2o1	-78.2*	-13.0	-15.4	4.4	-20.5
O/N=C(\c1ccc(Cl)cc1)c1cc2ccccc2o1	-16.1	8.0	-2.5	32.0*	23.1
